Source: PubChem BioAssay AID2315 (National Center for Advancing Translational Sciences (NCATS), 2010)
The whole screen tested about 290,000 compounds, of which about 27,000 (9.3%) were called active. This excerpt belongs to a sample that is enriched for actives. Unmarked numbers belong to inactive results. Cut-off read from the data, not from the text of the source: active = inhibition mostly above about 28% (no sharp cut-off); inactive = mostly below about 43%.

Assay: A qHTS for Small Molecule Inhibitors of Shiga Toxin; note: 0% is about no effect
Conditions: Vero cells, Shiga toxin protein synthesis inhibition reporter; at 38.7 µM, active compounds read high

SMILES | inhibition
Cc1nn(C)c(Cl)c1CN1CCC(n2nccc2NC(=O)C2CCCC2)CC1 | -4.44%
COc1ccc(CC(=O)N/N=C(\C)c2ccccn2)cc1 | -0.965%
Cc1c(C(=O)OC(C)C)sc(NC(=O)c2cccnc2)c1C#N | 30.6%
Cc1cc(OCc2ccc(C(=O)Nc3ccc(C(=O)O)cc3)o2)ccc1Cl | 2.97%
Nc1nnnn1/N=C/c1cccs1 | -9.54%
CC(=O)N1c2ccc(S(=O)(=O)N3CCC(C(=O)NC4CCCC(C)C4C)CC3)cc2CC1C (centres undefined) | -3.25%
COc1ccc(S(=O)(=O)n2nc(C)c(S(=O)(=O)N3CCOCC3)c2C)cc1 | 13.2%
CC(C)=C1SC(N2CCN(c3cccc(C)c3)CC2)=NC1=O | -21.2%
CCOC(=O)NNC(=O)c1ccc(Cl)cc1 | 11.6%
Cc1ccc(OC(=O)c2c(C)nn(-c3ccccc3)c2C)cc1 | 66.5% (active)
CC(C)n1cnc2c(Nc3cccc(Cl)c3)nc(N(CCO)CCCO)nc21 | -2.33%
CCOC(=O)CSc1nnc(-c2ccco2)n1C | -1.54%
CCN(CC)C(=O)C(=O)c1cn(CC(=O)NCc2ccc3c(c2)OCO3)c2ccccc12 | -11.5%
N#Cc1ccccc1S(=O)(=O)N1CCN(C(=O)c2cc(-c3ccccc3)nn2-c2ccccc2)CC1 | 15.4%
Cc1c(CN2CCCC(C(=O)c3cccc(Cl)c3)C2)c(=O)n(-c2ccccc2)n1C (centres undefined) | -7.01%
C/C(=N\N1CCN(Cc2ccc(C)cc2)CC1)c1ccco1 | 31.8% (active)
CCOC(=O)C1(CCOc2ccccc2)CCN(Cc2cc(OC)c(O)cc2Cl)CC1 | 21.9%
COc1ccc(SC[C@H](Cc2ccccc2)N2CCN(CCc3ccccc3)CCC2=O)cc1 | -7.36%
Cc1cc(=O)[nH]c(N/N=C/c2ccc3c(c2)OCCO3)n1 | 44.5% (active)
COc1ccc(NC(=O)CS(=O)(=O)c2ccccc2)cc1 | 28.2% (active)
CCn1c(SCC(=O)NC2CC2)nnc1-c1ccncc1 | 6.57%
N#CCC(=O)N/N=C/c1ccc(SCC(=O)Nc2ccccc2)o1 | 17.4%

SMILES | inhibition
C[C@H](NC(=O)[C@@H]1Cc2ccccc2CN1C(=O)OC(C)(C)C)C(=O)NC1CCCC1 | -6.03%
Cc1cc(C(=O)N/N=C/c2ccccc2[N+](=O)[O-])c(C)o1 | 72.5% (active)
COc1ccccc1Oc1ccc(N/C=C2/CCCC2=O)cc1 | 33.6%
Cc1cccc(N2CCN(c3ccc(C(N)=O)cc3[N+](=O)[O-])CC2)c1C | 5.45%
COc1cccc(/C(C)=N/Nc2ncc(Cl)cc2Cl)c1 | 38.2% (active)
CC(C)=C(NC(=O)c1ccccc1)C(=O)N/N=C(\C)c1ccccc1O | -2.93%
COc1nnc(-c2ccc(C)c(S(=O)(=O)N(C)C)c2)c2ccccc12 | 22.7%
CC1(C)Cc2c(cnn2-c2cccc(F)c2)C(NC(=O)c2cc[n+]([O-])cc2)C1 (centres undefined) | -5.88%
COc1cc(NC(=O)CN(C)S(=O)(=O)c2ccc3nc(C)sc3c2)cc(OC)c1 | 15.9%
Cc1ccc(-n2ncc3c2CC(C)(C)CC3NC(=O)Cc2c(C)noc2C)cc1 (centres undefined) | -6.91%
COc1ccc(NC(=O)N2CCC3(CC2)OCCO3)c(OC)c1 | 13.6%
CSc1ccccc1OCc1cc(C(=O)N2C[C@H]3CC[C@H]2C3)no1 | 108% (active)
O=C(Nc1nc(-c2ccncc2)cs1)C1COc2ccccc2O1 (centres undefined) | -4.34%
O=C(CC(c1ccccc1)c1ccccc1)NCC(O)c1ccc([N+](=O)[O-])cc1 (centres undefined) | -4.27%
CCOc1ccc(NC(=O)CN2CCN(CC(=O)Nc3ccc(OC)cc3)CC2)cc1 | -3.78%
O=C(c1cc(-c2ccccc2O)on1)N1CCCC1 | 111% (active)
CCOc1ccc(S(=O)(=O)N2CCC(C(=O)NCc3ccccn3)CC2)cc1Cl | 3.21%
Oc1cccc(/C=N/Nc2ccc(Cl)nn2)c1O | 60.3% (active)
CC(=O)Nc1ccc(S(=O)(=O)NCC2CCC(C(=O)NCCc3ccccc3)CC2)cc1 (centres undefined) | 3.01%
CCCNC(=O)CSc1nc(Cc2ccccc2)nc2ccccc12 | -9.69%
Cc1nn(C)cc1/C=N/NC(=O)c1sc2ccccc2c1Cl | 25%
COc1cccc(NC(=O)CS(=O)(=O)c2cn(CC(=O)N3CCOCC3)c3ccccc23)c1 | -10.3%

SMILES | inhibition
O=C(NCC(=O)N1CCC2(CC1)NCCc1[nH]cnc12)c1ccc(Br)cc1 | -10%
O=C(COc1ccccc1)NCCc1nc2ccccc2[nH]1 | -37.8%
Cc1ccccc1Nc1nc(-c2cccnc2)cs1 | 76.4% (active)
Cc1cccc(N2CCN(Cc3nc(C4CC4)no3)CC2)n1 | 18.6%
COc1ccc(OC)c(NC(=O)CN(C)CCOc2ccc(Br)cc2)c1 | -23.8%
Cc1ccc(NC(=O)c2csc3c2CCCC3)cc1 | 110% (active)
O=C(Cn1nnc(-c2ccccc2)n1)NCc1ccccc1 | -10.9%
CN(C(=O)COC(=O)c1nc(Cl)ccc1Cl)C1CCS(=O)(=O)C1 (centres undefined) | -15.4%
CCOC(=O)c1ccccc1NC(=O)COC(=O)CCC(=O)N1CCOCC1 | -9.24%
COc1cccc(C(=O)N/N=C(\C)c2cccc(NC(=O)c3ccc(F)cc3)c2)c1OC | 77.4% (active)
CC(C)c1nnc(NC(=O)C2CC(=O)N(CCc3ccc(F)cc3)C2)s1 (centres undefined) | -7.25%
Nc1ccc(-c2nnc(-c3ccc(-c4ccccc4)cc3)o2)cc1 | 63.4% (active)
Cc1ccc(NS(=O)(=O)c2ccc3c(c2)oc(=O)n3C)c(C)c1 | 0.571%
Cc1ccc(C(=O)N/C(=C/c2cccnc2)C(=O)O)cc1 | 14.9%
COc1ccc(C(C(=O)NC(C)(C)C)N(Cc2ccc(F)cc2)C(=O)CCC(=O)Nc2cc(C)on2)cc1 (centres undefined) | -4.11%
COc1ccc(C2=NOC(COC(=O)c3ccc4ccccc4n3)C2)cc1 (centres undefined) | 22.8%
CC(=O)Nc1ccc(NC(=O)COc2ccccc2C(=O)Nc2cccc(Cl)c2Cl)cc1 | 12.3%
COc1cccc(N(CC(=O)N2CCc3ccccc3C2)S(C)(=O)=O)c1 | -19.6%
CC(C)c1ccc(/C=C/C(=O)NNC(=O)c2cccnc2)cc1 | 0.769%
COC(=O)c1ccc(NCC(=O)N2CCCCCC2)cc1 | 110% (active)
